Only some compounds are listed: those with a hit (about 17% of all), similar ones and a draw of the others.
HT1080 IDH1KD tx: HT-1080 IDH1 knockdown cell toxicity (counter line). HT-1080 IDH1 knockdown viability, ATP luminescence, 48 h. Potency, µM (top dose mostly 46.1 µM), usual class: cytotoxic. 2% of 360,000 active. AID 686971
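Knockdown cells (IDH1KD HT-1080) received compounds 2 h after plating at 750 cells/well and were kept 48 h at 37 °C in 5% FBS RPMI. A CellTiter-Glo luminescence read gave % activity for curve fitting.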
DT40 TDP1 no CPT: qHTS for Inhibitors of human tyrosyl-DNA phosphodiesterase 1 (TDP1): qHTS in cells in absence of CPT. 15% of 420,000 active. DT40 Tdp1-/- hTDP1 cells, no CPT, ATP luminescence, 48 h. Potency, µM (top dose mostly 46.2 µM), usual class: inhibitors; also: nearly all actives have a fitted effect of over 55% in size
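Growth kinetics read by CellTiter-Glo luminescence after ≥48 hr at 37 °C. Cells: DT40 Tdp1-/- stably carrying human TDP1, 400 per well, compound exposure in the absence of CPT (DMSO vehicle).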
TGFb inhibitor: inhibitors of TGF-b signaling; HepG2 CAGA-GFP TGF-b/SMAD3 reporter, GFP fluorescence, 18 h; TGF-beta stimulated, 500 pg/mL final; Potency, µM (doses to about 46.1 µM), hits mostly inhibitors; 1.2% of 410,000 active; also: nearly all actives have a fitted effect of over 65% in size
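Cell-based qHTS in HEPG2 carrying a CAGA-GFP Smad reporter; compounds added before 500 pg/mL final TGF-beta, 18 h incubation at 37 degrees C, GFP fluorescence quantified per cell by imaging cytometry.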
DT40 TDP1 CPT: growth inhibition of DT40 Tdp1-/-;hTDP1 cells with camptothecin (screen for TDP1 inhibitors); Potency, µM (highest dose often 46.2 µM), actives largely listed as inhibitors; 12% of 420,000 active; AID 686979; chicken DT40 Tdp1-/-;hTDP1 cells + 20 nM CPT, ATP luminescence, 48 h; also: nearly all actives have a fitted effect of over 55% in size
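Chicken DT40 Tdp1-/- cells stably complemented with human TDP1 were seeded at 400 cells/well in medium containing 20 nM camptothecin, exposed to pin-transferred compounds, and grown at 37 °C for at least 48 hr. Viability was read as ATP luminescence.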
HepG2 viability: counter-screen for TGF-b inhibitors: cytotoxicity in HepG2 cells; 0.76% of 410,000 active; HepG2 CAGA-GFP viability, ATP luminescence, 18 h; Potency, µM (titrated, usually from 46.1 µM), actives largely listed as cytotoxic
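CellTiter-Glo luminescence gave cytotoxicity after 18 hours at 37 degrees C. The cells were HepG2 CAGA-GFP in 1% FBS DMEM, stimulated with 500 pg/mL TGF-beta after compound addition. %Activity was normalised to no-cell wells (complete cell-killing) and DMSO (no toxicity), and curves were fitted and classified.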
HT1080NT lethal: kills 2HG-producing HT-1080-NT fibrosarcoma cells | 1.6% of 360,000 active | Potency, µM (doses to about 46.1 µM), most hits filed as cytotoxic | HT-1080-NT fibrosarcoma viability, CellTiter-Glo ATP luminescence, 48 h;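 also: NT is the 2HG producing partner of a matched IDH1 knockdown line; nearly all actives have a fitted effect of over 55% in size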
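Read-out is CellTiter-Glo luminescence after 10 minutes at room temperature, following 48 hours' compound treatment of HT-1080-NT cells (750 cells/well, RPMI, 5% FBS, 37 degrees C).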
Large screens that a line does not name were inactive; ! = a repeat was not active. Calls follow the shape of the dose curve; as a rule, active = well fitted curve in the direction sought with a large enough effect; inconclusive = small, poorly fitted or top-dose-only effect, or another doubt; inactive = no such curve, though single readings can be large; an effect the other way counts as inactive or inconclusive.

COc1ccccc1N(C)S(=O)(=O)c1ccc(C(=O)N2CCCc3ccccc32)cc1	DT40 TDP1 no CPT 23µM, DT40 TDP1 CPT 21µM
COC(=O)[C@]12CCCCC=C1N(CCc1ccc(OC)c(OC)c1)C(=O)[C@H](CC(=O)NCCCN1CCCC1=O)C2	none (no result: TGFb inhibitor, HepG2 viability)
O=C(NCCCN1CCOCC1)c1cccc(S(=O)(=O)N2CCc3ccccc32)c1	DT40 TDP1 no CPT 23µM, DT40 TDP1 CPT inconclusive
Cc1noc(C)c1COc1ccc(C(=O)OCC(=O)N2CC3(C)CC2CC(C)(C)C3)cc1 (stereo not drawn)	DT40 TDP1 no CPT 18µM, DT40 TDP1 CPT inconclusive
Cc1ccc2c(C)c(C(=O)N(Cc3ccncc3)CC3CCCO3)oc2c1C (stereo not drawn)	DT40 TDP1 no CPT 21µM, DT40 TDP1 CPT 26µM
CCOC(=O)c1c(C)[nH]c(C(=O)OCc2ccc(C)cc2)c1C	none
CC1(C(=O)NS(=O)(=O)C2CC2)CCCN(C(=O)/C=C/c2ccccc2)C1 (stereo not drawn)	DT40 TDP1 no CPT 15µM, DT40 TDP1 CPT inconclusive
O=C1/C(=C/c2cccnc2)SC(=S)N1N1CCOCC1	DT40 TDP1 CPT inconclusive
Cc1ccc2oc(C(=O)N(Cc3ccc(N(C)C)cc3)CC3CCCO3)c(C)c2c1 (stereo not drawn)	DT40 TDP1 no CPT 18µM, TGFb inhibitor inconclusive, DT40 TDP1 CPT inconclusive
COc1ccc(C2=NOC(COc3ccc4c(C)cc(=O)oc4c3)C2)c(OC)c1 (stereo not drawn)	HT1080 IDH1KD tx 5.8µM, DT40 TDP1 no CPT 5.2µM, TGFb inhibitor inconclusive, DT40 TDP1 CPT 4.1µM, HT1080NT lethal inconclusive
COc1ccc(/C=c2/sc3n(c2=O)C(c2ccccc2OC)C2=C(N=3)c3ccccc3CC2)cc1O (stereo not drawn)	HT1080 IDH1KD tx 26µM, DT40 TDP1 no CPT 23µM, TGFb inhibitor inconclusive, DT40 TDP1 CPT 29µM, HT1080NT lethal inconclusive
COc1cc(C2=NOC(C(=O)NCc3cccnc3)C2)cc(OC)c1OC (stereo not drawn)	DT40 TDP1 no CPT inconclusive, DT40 TDP1 CPT inconclusive
CCNC(=O)C1(C)CCN(C(=O)c2ccc3c(c2)OCO3)C1 (stereo not drawn)	none
CN(C)C1CCN(Cc2cc(COCc3ccccc3)c3cccnc3c2O)C1 (stereo not drawn)	TGFb inhibitor inconclusive (no result: HT1080 IDH1KD tx, DT40 TDP1 no CPT, DT40 TDP1 CPT, HT1080NT lethal)
CN(C)C(=O)c1ccc(NC(=O)c2cccc(S(=O)(=O)N3CCCc4ccccc43)c2)cc1	DT40 TDP1 no CPT 16µM, DT40 TDP1 CPT 23µM, HT1080NT lethal inconclusive
COc1ccccc1/C=N/NC(=O)C(=O)Nc1ccccc1OC(F)(F)C(F)F	DT40 TDP1 no CPT inconclusive, DT40 TDP1 CPT inconclusive
O=C(c1ccc(-n2c(SCc3cc(F)ccc3F)nc3ccccc3c2=O)cc1)N1CCOCC1	DT40 TDP1 no CPT 25.9µM, DT40 TDP1 CPT 11.6µM
Cc1cn2c(=O)cc(COC(=O)c3cccc(NC(=O)COc4ccc(Cl)cc4)c3)nc2s1	none (no result: HT1080 IDH1KD tx, HT1080NT lethal)
CC1CCN(c2cc(N3CCOCC3)c([N+](=O)[O-])cc2F)CC1	DT40 TDP1 no CPT inconclusive
CC(=O)N1CCN(C(=O)c2sc3ncnc(NCC4CCCO4)c3c2C)CC1 (stereo not drawn)	none (no result: HT1080 IDH1KD tx, TGFb inhibitor, HepG2 viability, HT1080NT lethal)
C=CCn1c(SCC(=O)NCc2ccco2)nc2ccccc2c1=O	none
Cc1cc(Cl)ccc1NC(=O)Cn1nnc2sc(-c3ccccc3)cc2c1=O	DT40 TDP1 no CPT inconclusive (no result: HT1080 IDH1KD tx, HT1080NT lethal)
CCOc1ccc(/C=C/c2nc(C#N)c(NCCCN(C)C)o2)cc1	HT1080 IDH1KD tx inconclusive, DT40 TDP1 no CPT inconclusive, TGFb inhibitor inconclusive, DT40 TDP1 CPT 21µM, HT1080NT lethal inconclusive
COc1cc(C(=O)OCC(=O)NC2CCCCC2)cc2c1OCCO2	none
OCc1cc(C(O)CNCCCCCCOCCCCc2ccccc2)ccc1O (stereo not drawn)	HT1080 IDH1KD tx inconclusive, DT40 TDP1 no CPT 13µM, TGFb inhibitor inconclusive, DT40 TDP1 CPT 19µM!, HT1080NT lethal 16µM
c1ccc2c(C(c3nnnn3-c3ccc4c(c3)OCCO4)N3CCCC3)ccnc2c1 (stereo not drawn)	DT40 TDP1 no CPT inconclusive (no result: TGFb inhibitor, HepG2 viability)

Compound activity (PubChem)
